High-throughput results deposited in PubChem by several laboratories.
In the library only some 2.7% were active in any assay of this set; here they are far more common.
TMEM16A inh = blocks the mouse calcium-activated chloride channel TMEM16A | 310,000 compounds, 1.2% hits | Q8BHY3 | HEK293 TMEM16A/YFP iodide influx fluorescence, ionomycin | normalized B-score (activity score, 25-100; higher = stronger inhibition) at 10 µM;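 active = ratio plate-corrected score three or more library SD toward inhibition, starting fluorescence score within five deviations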;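 also: score derived from kinetic fluorescence span divided by baseline fluorescence per well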
TMEM16A act = mouse TMEM16A channel activation, primary screen; HEK293 TMEM16A/YFP-H148Q/I152L, iodide quench fluorescence; hits give low values; B-score at 10 µM; 340,000 compounds, 0.3% hits; AID 623877;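 active = fluorescence-ratio B-score plate-corrected deviation score at least 3 library SD below zero, with starting fluorescence score within 5 deviations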;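 also: channel opened by trigger with iodide after compound preincubation; score built on the fluorescence ratio of max minus min over baseline; more negative score means more quench and so TMEM16A activation or potentiation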
PREPL inhibitor = human PREPL enzyme inhibition. recombinant PREPL, fluorescence polarization activity-based probe. Q4J6C6. 320,000 compounds, 0.68% hits. inhibition, % at 5.96 µM; in the data active = inhibition above about 43%
Target sequence (Q4J6C6 whole entry, looked up): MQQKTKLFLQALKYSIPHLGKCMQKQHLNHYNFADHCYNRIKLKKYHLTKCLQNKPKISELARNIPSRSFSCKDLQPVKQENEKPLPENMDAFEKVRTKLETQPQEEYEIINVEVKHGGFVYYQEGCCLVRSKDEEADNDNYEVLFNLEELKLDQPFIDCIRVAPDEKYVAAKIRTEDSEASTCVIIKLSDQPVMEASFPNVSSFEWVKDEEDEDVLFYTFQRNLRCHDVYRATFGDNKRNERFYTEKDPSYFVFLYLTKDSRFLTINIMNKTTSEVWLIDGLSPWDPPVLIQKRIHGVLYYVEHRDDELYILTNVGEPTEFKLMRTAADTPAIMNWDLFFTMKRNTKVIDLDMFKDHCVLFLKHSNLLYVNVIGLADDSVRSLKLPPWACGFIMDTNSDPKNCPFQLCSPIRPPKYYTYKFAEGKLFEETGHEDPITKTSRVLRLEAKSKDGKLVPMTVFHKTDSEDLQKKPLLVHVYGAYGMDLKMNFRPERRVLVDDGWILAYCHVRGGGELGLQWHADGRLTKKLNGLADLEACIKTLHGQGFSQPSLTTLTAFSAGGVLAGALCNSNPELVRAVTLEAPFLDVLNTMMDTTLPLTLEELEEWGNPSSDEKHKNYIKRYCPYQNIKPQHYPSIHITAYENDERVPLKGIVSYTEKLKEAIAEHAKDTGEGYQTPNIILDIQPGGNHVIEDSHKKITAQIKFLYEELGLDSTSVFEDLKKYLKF
PP1 counter = counter-screen for PP5 inhibitors: inhibitors of human PP1-alpha | P62136 | purified PP1alpha, OMFP fluorescence | inhibition, % at 6.7 µM | 320,000 compounds, 0.9% hits | AID 2235;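 active = inhibition above the mean inhibition of all tested compounds plus 3 SD, computed separately for each screening campaign, cut at about 15% in these data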
FID counter = counter-screen for HCV NS3 helicase inhibitors: DNA intercalator displacement. DNA fluorescent intercalator displacement, fluorescence. inhibition, % at 7.9 µM. 290,000 compounds, 0.17% hits. AID 1845; in the data active = inhibition above about 37%;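 also: higher means more ethidium bromide displaced from hairpin DNA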
PP5 inh = blocks human protein phosphatase 5 activity; AID 1987; inhibition, % at 6.7 µM; 320,000 compounds, 0.18% hits; purified PP5c, OMFP substrate fluorescence;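 active = inhibition above the campaign's mean inhibition across all tested compounds plus 3 SD, cut at about 9.5% in these data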
A number is an active result.

What do the screens show for `CCOC(=O)C1(CCCc2ccccc2)CCN(C(=O)Cc2nonc2C)CC1`?
TMEM16A inh: inactive; TMEM16A act: -6.69; PREPL inhibitor: inactive; PP1 counter: inactive; FID counter: inactive; PP5 inh: inactive

What do the screens show for `CCOC(=O)c1c(N)sc2c1CCC1C(=O)N(C3CCCCC3)C(=O)C21` (stereo unspecified)?
TMEM16A inh: inactive; TMEM16A act: inactive; PREPL inhibitor: inactive; PP1 counter: 15; FID counter: inactive; PP5 inh: inactive

What do the screens show for `O=C(CCCC(=O)Nc1cccc(Br)c1)N/N=C/c1cc([N+](=O)[O-])ccc1O`?
TMEM16A inh: inactive; TMEM16A act: inactive; PREPL inhibitor: inactive; PP1 counter: 16.3; FID counter: inactive; PP5 inh: inactive

What do the screens show for `Cc1nc(-c2c(C(F)(F)F)noc2-c2ccc(O)cc2O)cs1`?
TMEM16A inh: inactive; TMEM16A act: inactive; PREPL inhibitor: inactive; PP1 counter: inactive; FID counter: inactive; PP5 inh: inactive

What do the screens show for `O=C(Nc1cccc2ccccc12)/C(=C/c1cccc([N+](=O)[O-])c1)NC(=O)c1cccs1`?
TMEM16A inh: inactive; TMEM16A act: inactive; PREPL inhibitor: inactive; PP1 counter: inactive; FID counter: inactive; PP5 inh: inactive

What do the screens show for `COC(=O)c1ccc(Cn2nnc3c(=O)[nH]c(C4CCN(S(=O)(=O)c5cc(C)ccc5C)CC4)nc32)cc1`?
TMEM16A inh: inactive; TMEM16A act: inactive; PREPL inhibitor: inactive; PP1 counter: 16; FID counter: inactive; PP5 inh: inactive

Results for CCn1c(CNC(=O)Cc2ccc(OC)cc2)nnc1SCC(=O)c1ccccc1 ?
TMEM16A act: -35; FID counter: inactive

What do the screens show for `CCC(CO)Oc1cc(NC(=O)c2ccc(C)cc2)c2ncn(C(C)C)c2c1` (stereo unspecified)?
TMEM16A act: inactive; PREPL inhibitor: inactive; PP1 counter: inactive; PP5 inh: inactive

Results for COc1ccc2c(c1)c(CC(=O)NCc1cc([N+](=O)[O-])ccc1O)c(C)n2C(=O)c1ccc(Cl)cc1 ?
TMEM16A inh: 100; TMEM16A act: inactive; PREPL inhibitor: inactive; PP1 counter: inactive; FID counter: inactive; PP5 inh: inactive

Results for O=C(Nc1cccc(C(=O)N2CCOCC2)c1)c1ccccc1Cl ?
TMEM16A inh: inactive; TMEM16A act: inactive; PREPL inhibitor: inactive; PP1 counter: inactive; FID counter: inactive; PP5 inh: inactive

Results for CSc1ccc(-c2sc(Nc3cccc4ccccc34)n[n+]2-c2ccccc2)cc1 ?
TMEM16A inh: inactive; TMEM16A act: inactive; PREPL inhibitor: inactive; PP1 counter: inactive; FID counter: inactive; PP5 inh: inactive

Results for C/C(=C\C(=O)c1ccc(Br)cc1)NCc1ccc(C)cc1 ?
TMEM16A inh: 100; TMEM16A act: inactive; PREPL inhibitor: inactive; PP1 counter: inactive; FID counter: inactive; PP5 inh: inactive

Results for CC(C)N(CCNCC(O)COc1ccc(C(C)(C)c2ccccc2)cc1)C(C)C (stereo unspecified) ?
TMEM16A inh: inactive; TMEM16A act: inactive; PREPL inhibitor: inactive; PP1 counter: inactive; FID counter: 42; PP5 inh: inactive

How did CCCc1cc(=O)n2[nH]c(NC(=O)c3ccco3)nc2n1 do in these assays?
TMEM16A inh: inactive; TMEM16A act: inactive; PREPL inhibitor: inactive; PP1 counter: inactive; FID counter: inactive; PP5 inh: inactive

Results for Cc1cc(C(=O)OCC(=O)Nc2cccc(S(=O)(=O)N3CCOCC3)c2)c(C)o1 ?
TMEM16A inh: inactive; TMEM16A act: -6.2; PREPL inhibitor: inactive; PP1 counter: inactive; FID counter: inactive; PP5 inh: inactive

Results for O=C(Nc1ccccc1N1CCOCC1)c1cccnc1Cl ?
TMEM16A inh: inactive; TMEM16A act: inactive; PREPL inhibitor: inactive; PP1 counter: inactive; FID counter: 46.8; PP5 inh: inactive

How did CSCCC(N=C(NS(=O)(=O)c1ccccc1)c1ccccc1)C(=O)O (stereo unspecified) do in these assays?
TMEM16A inh: inactive; TMEM16A act: inactive; PREPL inhibitor: inactive; PP1 counter: inactive; FID counter: inactive; PP5 inh: inactive

How did NC(=S)n1[nH]c(-c2ccc([N+](=O)[O-])cc2)c(N=Nc2ccc(O)cc2)c1=O do in these assays?
TMEM16A inh: inactive; TMEM16A act: inactive; PREPL inhibitor: inactive; PP1 counter: 17; FID counter: inactive; PP5 inh: inactive

What do the screens show for `O=c1[nH]c(C2CCCN(S(=O)(=O)c3ccccc3Cl)C2)nc2c1nnn2Cc1ccc2c(c1)OCCO2` (stereo unspecified)?
TMEM16A inh: inactive; TMEM16A act: inactive; PREPL inhibitor: inactive; PP1 counter: 16; FID counter: inactive; PP5 inh: inactive

Results for COc1ccc(N2CCN(C(=O)c3cc(C)oc3C)CC2)cc1 ?
TMEM16A inh: inactive; TMEM16A act: inactive; PREPL inhibitor: inactive; PP1 counter: inactive; FID counter: inactive; PP5 inh: inactive

How did O=C(COC(=O)c1cc(S(=O)(=O)Nc2ccccc2Cl)ccc1O)Nc1nc2ccccc2s1 do in these assays?
TMEM16A act: -42; FID counter: inactive

Results for CN(C)c1ccc(CCc2ccc(N)cc2)cc1 ?
TMEM16A inh: inactive; TMEM16A act: inactive; PREPL inhibitor: inactive; PP1 counter: inactive; PP5 inh: inactive

How did COc1cc(OC)cc(C(=O)NC(=S)NNC(=O)[C@H]2C[C@@H]2c2ccccc2)c1 do in these assays?
TMEM16A inh: 100; TMEM16A act: inactive; PREPL inhibitor: inactive; PP1 counter: inactive; FID counter: inactive; PP5 inh: inactive

Results for O=C(COc1cccnc1[N+](=O)[O-])Nc1cc(S(=O)(=O)N2CCCCC2)ccc1Cl ?
TMEM16A inh: inactive; TMEM16A act: inactive; PREPL inhibitor: inactive; PP1 counter: inactive; FID counter: inactive; PP5 inh: inactive

What do the screens show for `C=CC[C@H](CC(=O)N(CCO)Cc1ccccc1)C(=O)N[C@@H](COC(=O)[C@@H](CC=C)Cc1ccc(F)cc1)Cc1c[nH]c2ccccc12`?
PREPL inhibitor: inactive

How did CCCCCCCCCCCCN1[C@@H](CC(=O)O)c2cc(F)ccc2S1(=O)=O do in these assays?
TMEM16A inh: 100; TMEM16A act: inactive; PREPL inhibitor: inactive; PP1 counter: 16; PP5 inh: inactive

How did CCOC(=O)c1cc(-c2ccc(OC)cc2)nc2c1c(C)nn2CCC(N)=S do in these assays?
TMEM16A inh: inactive; TMEM16A act: inactive; PREPL inhibitor: inactive; PP1 counter: inactive; FID counter: inactive; PP5 inh: inactive

What do the screens show for `CCCN(CCC)C(=O)CC(c1ccccc1)c1ccc(C)cc1O` (stereo unspecified)?
TMEM16A inh: inactive; TMEM16A act: inactive; PREPL inhibitor: inactive; PP1 counter: inactive; FID counter: inactive; PP5 inh: inactive

How did CCN(c1ccccc1)S(=O)(=O)c1cc(C(=O)Nc2ccc(Br)cc2)ccc1F do in these assays?
TMEM16A inh: 25; TMEM16A act: inactive; PREPL inhibitor: inactive; PP1 counter: inactive; FID counter: inactive; PP5 inh: inactive

Results for O=[N+]([O-])c1ccc(NC(=S)NCCc2ccccc2)cc1 ?
TMEM16A inh: 100; TMEM16A act: inactive; PREPL inhibitor: inactive; PP1 counter: inactive; FID counter: inactive; PP5 inh: inactive

How did O=C(NCCOc1ccccc1)c1ccccc1Cl do in these assays?
TMEM16A inh: inactive; TMEM16A act: inactive; PREPL inhibitor: inactive; PP1 counter: inactive; FID counter: inactive; PP5 inh: inactive

What do the screens show for `N#CC1(NC(=O)COC(=O)c2cc([N+](=O)[O-])ccc2N2CCOCC2)CCCCC1`?
TMEM16A inh: inactive; TMEM16A act: inactive; PREPL inhibitor: inactive; PP1 counter: inactive; PP5 inh: inactive
